# Measurements taken from PubChem BioAssay AID493200 (National Center for Advancing Translational Sciences (NCATS), 2011).
# Records with an inconclusive call do not appear. Where a call stands in place of a potency, no number is given. The source made the active and inactive calls. Calls follow the shape of the dose curve; as a rule, active = well fitted activation curve with a large enough effect; inconclusive = small, poorly fitted or top-dose-only effect; inactive = no such curve, though single readings can be large or run the other way.
# Assay: qHTS Assay for Rab9 Promoter Activators: Initial hit validation from the primary screen
# Conditions: Huh7 Rab9 promoter luciferase reporter, 24 h; series mostly up to 46.1 µM
# Outline: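 Huh7 cells stably carrying a Rab9 promoter–luciferase construct, plated in reduced-serum medium with 10% FBS, rested 2 h, then exposed to compounds in DMSO for 24 h at 37C. Luminescence read 10 min after adding Amplite luciferase reagent.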
# Potency is read from the fitted curve at half-maximal effect.
row,SMILES,Potency
1,CC1CN(C(=O)c2ccncc2)CC(C)O1 (stereo unspecified),inactive
2,NC(=O)C1(NC(=O)[C@@H]2CC3(CC(c4cccc(NC(=O)[C@@H]5CCC(=O)N5)c4)=NO3)CN2C(=O)c2ccccc2)CC1 (stereo partly specified),inactive
3,O=C(NCC1CCCO1)C(c1ccc(F)cc1)N(Cc1ccc2c(c1)OCO2)C(=O)c1ccc(CN2CCOCC2)o1 (stereo unspecified),inactive
4,CC(=O)NC(CCCN1C(=O)c2ccccc2C1=O)c1nnn(C)n1 (stereo unspecified),inactive
5,O=C(NCCc1ccccc1)c1cc2ncc(Br)cn2n1,25 µM (active)
6,COc1ccccc1C(=O)Nc1nnc(SCC(=O)NC2CCCC2)s1,0.888 µM (active)
7,CC(=O)Nc1nnc(SCC(=O)NCCOc2ccccc2)s1,inactive
8,O=C(c1cc2cc([N+](=O)[O-])ccc2oc1=O)n1cccn1,inactive
9,COc1ccc(C2(CNC(=O)/C=C/c3ccco3)CCCC2)cc1OC,inactive
10,Cc1ccc(S(=O)(=O)/N=C2\C=C(Nc3cccc(C(=O)O)c3)C(=O)c3ccccc32)cc1,inactive
11,S=C1NCN(CCc2ccccc2)CN1Cc1ccccc1,inactive
12,Cc1ccc(C(=O)Nc2ccc(N3CCN(C)CC3)nc2)cc1,25 µM (active)
13,CCN(CC(=O)N(CC(C)C)c1c(N)n(CC(C)C)c(=O)[nH]c1=O)Cc1nc2ccccc2c(=O)[nH]1,inactive
14,CC(C)C1(CCNC(=O)c2cccs2)CCOC(C)(C)C1 (stereo unspecified),inactive
15,COc1ccccc1CNC(=O)COc1ccc(C)cc1,inactive
16,NNC(=O)c1cccc(S(=O)(=O)Nc2cc(Cl)ccc2Cl)c1,inactive
